organism: Homo sapiens; experiment: To identify inhibition of the IFN signalling (Jak-Stat) pathway via expression of an eGFP reporter gene under the control of an IFN-stimulated response element (ISRE) containing MxA promoter.; type: functional; parameters: scale not given: direction of the effect not stated beside the values; conditions: 30 µM

Compound	Percent Effect [%]
Cc1cnn(CC2CCCN2Cc2coc(-c3ccccc3)n2)c1 (stereo not drawn)	-7.46
Cc1nc(CN2CCOCC3(CCN(c4cccnc4)CC3)C2)cs1	4.77
CNS(=O)(=O)c1ccc(C(=O)N2CCCC2Cc2ccccc2)o1 (stereo not drawn)	16.6
CN(CCC(F)(F)F)C(=O)[C@H]1CSCN1C(=O)OC(C)(C)C	-11.9
O=C(CN1CCOC(Cn2cccn2)C1)Nc1nncs1 (stereo not drawn)	13.3
CS(=O)(=O)NC1CCCN(C(=O)NCc2cc[nH]n2)C1 (stereo not drawn)	-0.514
c1cnc2c(c1)cc(C1CCOCC1)n2CCN1CCOCC1	4.82
CN(C)C(=O)COCc1cncc2c1CCN(Cc1nccn1C)C2	20.9
CN(C)S(=O)(=O)N1C[C@@H]2CC[C@H](C1)N(Cc1ccc3nsnc3c1)C2	4.28
CN(C)C(CNC(=O)c1cccc(-n2cnnn2)c1)c1ccccc1Cl (stereo not drawn)	10.5
Cc1cc(C)n(CC2CN(Cc3cscn3)CCO2)n1 (stereo not drawn)	-6.47
Cc1ccc(NC2CCN(C(=O)c3c(C)noc3C)CC2)nn1	-4.46
Cc1nc(N2CCOCC2)nc2c1CCN(C(=O)NC1CCCC1)CC2	0.0839
CCOc1nnc(CN(C)CC2CCCN2c2cccnn2)s1 (stereo not drawn)	-2.35
CN1N=C(C(=O)N(Cc2ccco2)C2CC2)CCC1=O	4.75
COc1cccc(CNC(CN2CCN(C)CC2)c2ccccc2)c1 (stereo not drawn)	11.2
Cc1csc2c(=O)n3c(nc12)CCN(C(=O)c1cccnc1)CC3	4.21
CC(C)n1ncc2cc(NC(=O)N3CCC(N4CCCC4)C3)cnc21 (stereo not drawn)	3.87

From ChEMBL document CHEMBL3988442, “University of Dundee, Small-Polar-MMV Screening Library” (2021)
